Reference: PubChem BioAssay
Calls of active or inactive are those of the source. Unless noted, no rule for the calls is given here.

Tests used:
[1] = tested on: Wnt5a (protein binding on small-molecule microarray); assay: Wnt5a binders on small-molecule microarray, primary screen, biophysical, 635/667 nm fluorescence (AID 1142); conditions: 635 nm fluorescence, higher = more signal;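 also: fluorescence read at 667 nm with signal to noise per printed feature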
[2] = cell viability in Huh7 cells, primary screen, cytotoxicity control for HCV replication inhibitor project, CellTiter-Glo luminescence, basal, 48 h (AID 1143); conditions: Huh7 HCV replicon, higher = more signal, called active from +8 up or from −8 down;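 also: Huh7 hepatoma cells carrying a hepatitis C replication reporter with no stimulus; test concentration not given here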
[3] = P. aeruginosa biofilm formation inhibitors, primary screen, PAO1 strain, BacTiter-Glo luminescence, LB-PBS (AID 1144); conditions: 12 h, higher = more signal
[4] = CREB reporter modulators without forskolin, primary screen, cell-based, PC12, CRE-LacZ reporter, unstimulated (AID 1145); conditions: no forskolin, luminescence, 4.5 h, higher = more signal, called active from +8 up or from −8 down
[5] = CREB reporter modulators under forskolin, primary screen, cell-based, PC12, CRE-LacZ reporter, forskolin-stimulated (AID 1146); conditions: luminescence, 4.5 h, higher = more signal, called active from +8 up or from −8 down;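 also: PC12 cells with 6xCRE LacZ reporter stimulated by forskolin 10 µM; beta-galactosidase reporter signal reflecting CREB driven transcription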
[6] = molecular target: Streptavidin (Streptomyces avidinii) (UniProt P22629); assay: streptavidin binders on small-molecule microarray, primary screen, artefact control for SMM compound annotation, biophysical, 635/667 nm fluorescence (AID 1147); conditions: streptavidin binding, higher = more signal;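 also: signal reflects streptavidin binding to arrayed compounds as a control protein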
Streptavidin (Streptomyces avidinii), sequence (P22629 whole entry, looked up): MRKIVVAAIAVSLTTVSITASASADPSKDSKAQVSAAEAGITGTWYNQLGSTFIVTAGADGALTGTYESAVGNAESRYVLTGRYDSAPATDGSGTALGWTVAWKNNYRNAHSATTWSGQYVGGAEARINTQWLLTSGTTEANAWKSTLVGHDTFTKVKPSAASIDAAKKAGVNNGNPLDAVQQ

[7] = small-molecule binders of probe aInhba, primary screen, biochemical, small-molecule microarray, 635/667 nm fluorescence (AID 1148); conditions: higher = more signal;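 also: score merges 667nm spot fluorescence with signal-to-noise for antibody binding to printed compounds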
Torsin-1A (Homo sapiens) [8] = molecular target: Torsin-1A (Homo sapiens) (UniProt O14656); assay: torsin A binders from cell lysate, primary screen, small-molecule microarray, wild-type, 635/667 nm (AID 1149); conditions: COS7 hTOR1A-WT lysate, 635 nm fluorescence, higher = more signal
Torsin-1A (Homo sapiens), sequence (O14656 whole entry, looked up): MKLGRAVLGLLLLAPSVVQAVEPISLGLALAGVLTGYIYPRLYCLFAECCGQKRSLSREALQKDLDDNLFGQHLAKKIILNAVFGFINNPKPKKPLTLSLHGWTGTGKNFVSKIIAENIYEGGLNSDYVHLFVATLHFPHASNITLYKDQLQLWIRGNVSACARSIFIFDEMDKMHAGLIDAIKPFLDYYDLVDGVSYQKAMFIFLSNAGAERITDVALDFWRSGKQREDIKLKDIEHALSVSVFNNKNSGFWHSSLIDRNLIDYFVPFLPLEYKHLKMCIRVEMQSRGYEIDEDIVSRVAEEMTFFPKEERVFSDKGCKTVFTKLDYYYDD

Torsin-1A (Homo sapiens) [9] = molecular target: Torsin-1A (Homo sapiens) (UniProt O14656); assay: small-molecule binders of mutant TOR1A in lysate, primary screen, cell lysate, small-molecule microarray, COS7 lysate, 635/667 nm fluorescence (AID 1150); conditions: COS7 hTOR1A mutant lysate, 635 nm fluorescence, higher = more signal;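 also: score pools 667 nm emission and signal to noise measuring lysate protein binding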
[10] = tested on: Sonic hedgehog protein (Shh); assay: small-molecule binders of Shh protein, primary screen, biochemical, small-molecule microarray, 635/667 nm fluorescence (AID 1151); conditions: small-molecule microarray binding, 635 nm fluorescence; higher = more signal;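 also: Shh protein binding to compounds spotted on small-molecule microarray slides; score combines spot fluorescence intensity with signal-to-noise across triplicate slides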

Row | SMILES | composite z-score [1] | z-score [2] | z-score [3] | z-score [4] | z-score [5] | composite z-score [6] | composite z-score [7] | composite z-score (Torsin-1A (Homo sapiens) [8]) | composite z-score (Torsin-1A (Homo sapiens) [9]) | composite z-score [10]
1 | Cc1ccc(S[C@]2(C(=O)NCc3ccccc3)CC(=O)N(Cc3ccccc3Cl)[C@@H]2c2ccc(CO)cc2)cc1 | -0.132 | -1.87 (inactive) | -0.491 (inactive) | -0.0512 (inactive) | -0.226 (inactive) | -0.744 | 0.298 | 0.163 | 0.0869 | 0.469
2 | O=C(NC1CC1)[C@@H]1c2ccccc2C(=O)N(C2CCCCC2)[C@H]1c1ccc(CO)cc1 | 0.0033 | -1.49 (inactive) | 0.446 (inactive) | -0.0259 (inactive) | -0.592 (inactive) | -0.104 | -0.221 | -0.164 | 0.324 | -0.118
3 | COc1cc(Cc2cc3c(c(CCc4ccccc4)n2)[Si](C(C)C)(C(C)C)O[C@H]3c2ccccc2)cc(OC)c1OC | -0.0786 | -4.48 (inactive) | 0.626 (inactive) | 0.875 (inactive) | 0.992 (inactive) | 0.537 | 0.182 | 0.707 | -0.0236 | -0.418
4 | C=CCOC(=O)[C@H]1[C@@H]2C(=O)O[C@@H](c3ccccc3)[C@@H](c3ccccc3)N2[C@@H](c2ccc(OCCOC(=O)[C@H]3C[C@H]4C(=O)NCC(=O)N4[C@H]3c3cccc(OCCO)c3)cc2)[C@]12C(=O)Nc1ccc(I)cc12 | 0.984 | -0.469 (inactive) | -0.282 (inactive) | 0.423 (inactive) | -0.142 (inactive) | 0.0708 | 0.434 | 0.418 | 0.83 | 1.94
5 | O=C(c1ccccc1)N1Cc2ccccc2C[C@@]2(N=C(c3ccc(OCCCO)cc3)O[C@H]2c2ccccc2)C1=O | 1.27 | -4.73 (inactive) | -0.191 (inactive) | 0.904 (inactive) | -1.12 (inactive) | 0.491 | 0.0658 | 0.881 | 1.06 | 2.19
6 | CC(C)(C)OC(=O)CC[C@]1(C(=O)N2CCOCC2)COC(c2ccc(OCCCO)cc2)=N1 | -0.278 | -0.107 (inactive) | -0.367 (inactive) | 1.34 (inactive) | -0.841 (inactive) | -0.0376 | 0.171 | 0.701 | 1.48 | -0.447
